Only a selection was taken, and hits are over-represented in it overall.
miR122 inh: activators of miR-122 sensor in Huh7 cells; Huh7 psiCHECK-miR122 Renilla luciferase sensor, 48 h; activation, % at 12.5 µM; 340,000 compounds, 0.14% hits; AID 623901;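 active = mean activation of 30% or more, with every replicate also reaching 30%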;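 also: higher luciferase signal means stronger suppression of miR-122 activity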
Hits are given with their value; - = inactive.

SMILES | miR122 inh
C[C@@H]1CN([C@@H](C)CO)S(=O)(=O)c2ccc(-c3cncnc3)cc2O[C@H]1CN(C)C(=O)Cc1cccnc1 | -
C[C@@H]1CN([C@H](C)CO)C(=O)c2cc(-c3cncnc3)cnc2O[C@@H]1CN(C)Cc1ccccc1 | -
CCNC(=O)CCC(=O)Nc1cc(Cl)ccc1C | 36
C[C@@H]1CN([C@H](C)CO)C(=O)c2cc(-c3cccc(F)c3)cnc2O[C@H]1CN(C)Cc1cncnc1 | -
CC(C)NC(=O)N(C)C[C@H]1Oc2cc(-c3ccccc3)ccc2S(=O)(=O)N([C@@H](C)CO)C[C@H]1C | -
C[C@@H]1CN([C@H](C)CO)S(=O)(=O)c2ccc(/C=C/c3ccccc3)cc2O[C@@H]1CN(C)C(=O)c1ccccc1 | -
CNC[C@H]1Oc2ncc(C#CCC3CCCC3)cc2C(=O)N([C@H](C)CO)C[C@H]1C | -
C[C@@H]1CN([C@@H](C)CO)S(=O)(=O)c2ccc(C#CC3(O)CCCC3)cc2O[C@H]1CN(C)C(=O)Nc1ccc(F)cc1 | -
COc1ccc(NS(=O)(=O)c2ccc(N3CCOCC3)c(NC(=O)c3cccc(F)c3)c2)cc1 | -
Cc1ccccc1NC(=O)Nc1ccc2c(c1)C(=O)N(C)[C@H]1CC[C@@H](CC(=O)NCC3CC3)O[C@H]1CO2 | -
C[C@H](O)C#Cc1cnc2c(c1)C(=O)N([C@@H](C)CO)C[C@@H](C)[C@@H](CN(C)Cc1cncnc1)O2 | -
CC(C)CC#Cc1cnc2c(c1)C(=O)N([C@@H](C)CO)C[C@H](C)[C@@H](CN(C)C(=O)Nc1cc(F)ccc1F)O2 | -
C[C@H](CO)N1C[C@H](C)[C@@H](CN(C)Cc2cccc(F)c2)Oc2ncc(Br)cc2C1=O | -
CN1C(=O)c2cc(NC(=O)C3CC3)ccc2OC[C@@H]2O[C@H](CC(=O)NCCN3CCCC3)CC[C@H]21 | 45.0
CNC(=O)C[C@@H]1CC[C@H]2[C@@H](COc3ccc(NC(=O)NC(C)C)cc3C(=O)N2C)O1 | 70
COCC#Cc1cnc2c(c1)C(=O)N([C@H](C)CO)C[C@@H](C)[C@@H](CN(C)C(=O)Cc1cccnc1)O2 | -
C[C@H](CO)N1C[C@H](C)[C@@H](CN(C)C(=O)CC2CC2)Oc2cc(C#CCC3CCCC3)ccc2S1(=O)=O | -
CCS(=O)(=O)Nc1ccc2c(c1)C(=O)N(C)C[C@@H](OC)[C@@H](C)CN[C@@H](C)CO2 | -
CCC(=O)N(C)C[C@@H]1Oc2cc(-c3cccnc3)ccc2S(=O)(=O)N([C@H](C)CO)C[C@H]1C | -
C[C@@H]1CN([C@@H](C)CO)C(=O)Cc2cc(N(C)C)ccc2O[C@@H]1CN(C)Cc1ccc(C(=O)Nc2ccccc2N)cc1 | -
C[C@H](CO)N1C[C@H](C)[C@H](CN(C)C(=O)NC2CCCCC2)Oc2ncc(-c3ccccc3F)cc2C1=O | -
CCOC(=O)CSc1nnnn1-c1cccc2ccccc12 | 38
CC(C)NC(=O)N(C)C[C@H]1Oc2cc(C3=CCCCC3)ccc2S(=O)(=O)N([C@H](C)CO)C[C@@H]1C | -
CCC(=O)Nc1ccc2c(c1)OC[C@@H](C)NC[C@H](C)[C@H](OC)CN(C)C2=O | -
Cc1ccc(OCC(O)Cn2c(=N)n(Cc3ccccc3)c3ccccc32)cc1 (stereo unspecified) | 90
SMILES | miR122 inh
C[C@@H]1CN([C@@H](C)CO)C(=O)c2cc(C#CC3CC3)cnc2O[C@@H]1CN(C)C | -
Cc1cc(C)cc(N=c2c([N+](=O)[O-])nn(-c3ccc4c(c3)OCCO4)n2O)c1 | 42.4
C[C@H](CO)N1C[C@H](C)[C@@H](CN(C)Cc2ccccc2C(=O)O)Oc2cc(-c3ccccc3)ccc2S1(=O)=O | -
CCC(=O)N(C)C[C@H]1Oc2ncc(C#C[C@@H](C)O)cc2C(=O)N([C@H](C)CO)C[C@H]1C | -
COc1cccc(-c2ccc3c(c2)O[C@@H](CN(C)C(=O)C2CCCCC2)[C@H](C)CN([C@@H](C)CO)S3(=O)=O)c1 | -
COc1ccccc1C#Cc1cnc2c(c1)C(=O)N([C@H](C)CO)C[C@H](C)[C@@H](CN(C)C(=O)c1ccc3c(c1)OCO3)O2 | 35
Cc1c(NC(=O)NC2CCCCC2)cccc1[N+](=O)[O-] | -
Cc1ccccc1NC1=C/C(=N\S(=O)(=O)c2cccs2)c2ccccc2C1=O | 60
COc1ccc(S(=O)(=O)N(C)C[C@@H]2Oc3cc(-c4ccccc4OC)ccc3S(=O)(=O)N([C@H](C)CO)C[C@H]2C)cc1 | -
CO[C@H]1CN(C)C(=O)c2cc(NC(=O)Nc3ccccc3)ccc2OC[C@H](C)NC[C@H]1C | -
C[C@@H]1CN([C@@H](C)CO)C(=O)c2cc(-c3cccc(F)c3)cnc2O[C@H]1CN(C)Cc1cncnc1 | -
